In PubChem BioAssay (NCI):
Several values for one entry are separate records, joined by “and”; a condition that tells them apart may be missing. Equal entries are not always repeated. The panel holds about 79,000 compounds, 15% with a hit somewhere; the sample as a whole holds those more often. The source holds several records for some structures; these can differ, active in one and inactive in another. Activity calls are given as the source filed them. Cut-off read from the data, not from the text of the source: active = growth inhibition above about 70%; inactive = the rest.

Key:
[1] = NCI Yeast Anticancer Drug Screen. Data for the rad52 strain (AID 147);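 note: 0% = growth of vehicle-treated control cultures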; conditions: S. cerevisiae rad52 mutant growth inhibition, stronger effect = higher value
In short: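 Yeast strain carrying a DNA damage repair alteration was exposed to test compounds. Growth inhibition was measured relative to vehicle-treated controls.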

[2] = NCI Yeast Anticancer Drug Screen. Data for the wt1 strain (AID 149);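 note: 0% = growth of vehicle-treated wt1 cultures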; conditions: S. cerevisiae wt1 strain (SPY 50644) growth inhibition, stronger effect = higher value
In short: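 wt1 yeast, compound-treated; % growth inhibition vs vehicle control.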

[3] = NCI Yeast Anticancer Drug Screen. Data for the rad50EPP+ strain (AID 151);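 note: 0% = growth of vehicle-treated control cultures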; conditions: S. cerevisiae rad50 mutant strain, stronger effect = higher value
In short: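 Yeast strain carrying rad50 alteration (rad50EPP+) exposed to compounds; growth inhibition measured relative to vehicle-treated controls.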

[4] = NCI Yeast Anticancer Drug Screen. Data for the mgt1 strain (AID 153); conditions: S. cerevisiae mgt1 mutant growth inhibition, stronger effect = higher value
In short: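 Yeast mgt1 strain (DNA repair/cell-cycle alteration panel) exposed to compounds; growth inhibition measured relative to vehicle-treated controls.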

[5] = NCI Yeast Anticancer Drug Screen. Data for the rad50 strain (AID 155);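 note: 0% = growth of vehicle-only cultures of the same strain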; conditions: S. cerevisiae rad50 strain growth inhibition, stronger effect = higher value
In short: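 Genetically altered yeast (DNA repair pathway); compound treatment; growth inhibition vs vehicle ctrl.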

[6] = NCI Yeast Anticancer Drug Screen. Data for the mec2-1 strain (AID 157); conditions: S. cerevisiae mec2-1 strain, stronger effect = higher value
In short: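 mec2-1 yeast strain, carrying an alteration in DNA damage repair or cell cycle control, was exposed to compounds; growth inhibition was measured relative to vehicle-treated controls.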

[7] = NCI Yeast Anticancer Drug Screen. Data for the rad14 strain (AID 159);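 note: 0% = growth of vehicle-treated control cultures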; conditions: S. cerevisiae rad14 strain growth inhibition, stronger effect = higher value
In short: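 Test compounds were applied to a repair-deficient yeast strain. Its growth was then compared with that of cultures given vehicle alone, and inhibition was expressed relative to those controls.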

[8] = NCI Yeast Anticancer Drug Screen. Data for the sgs1 mgt1 strain (AID 161);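 note: 0% = growth of cultures given vehicle only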; conditions: S. cerevisiae sgs1 mgt1 strain, stronger effect = higher value
In short: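 This yeast growth screen uses a strain with defined DNA-repair lesions; compound-treated growth is compared with vehicle-treated growth.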

[9] = NCI Yeast Anticancer Drug Screen. Data for the CLN2oe strain (AID 163);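 note: 0% = growth of vehicle-only control cultures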; conditions: S. cerevisiae CLN2oe strain, stronger effect = higher value
In short: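 Yeast cells carrying a defined cell-cycle control alteration were exposed to test compounds. Growth inhibition was scored against vehicle-treated control cultures.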

[10] = NCI Yeast Anticancer Drug Screen. Data for the cln2 rad14 strain (AID 165);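 note: 0% = growth equal to vehicle treated cultures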; conditions: S. cerevisiae cln2 rad14 strain, stronger effect = higher value
In short: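 Yeast carrying cln2 and rad14 alterations (cell cycle control and DNA damage repair) were exposed to compounds. Growth inhibition was measured against vehicle-treated controls.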

[11] = NCI Yeast Anticancer Drug Screen. Data for the bub3 strain (AID 167); conditions: S. cerevisiae bub3 mutant strain, stronger effect = higher value
In short: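 Yeast carrying a defined mutation is treated with each compound, and growth is compared with that of vehicle-exposed cells to give inhibition.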

[12] = NCI Yeast Anticancer Drug Screen. Data for the wt2 strain (AID 169);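 note: 0% = growth of vehicle-treated yeast cultures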; conditions: S. cerevisiae wt2 strain growth inhibition, stronger effect = higher value
In short: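 Yeast cells were exposed to test compounds, and growth inhibition was measured relative to vehicle-treated controls.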

[13] = NCI Yeast Anticancer Drug Screen. Data for the sgs1 strain (AID 173);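 note: 0% = growth of vehicle-only control cultures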; conditions: S. cerevisiae sgs1 mutant, stronger effect = higher value
In short: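 Yeast mutant strains carrying defined defects in DNA damage repair or cell cycle control were exposed to test compounds. Growth inhibition was scored against vehicle-treated controls.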

[14] = NCI Yeast Anticancer Drug Screen. Data for the mlh1 rad18 strain (AID 175); conditions: S. cerevisiae mlh1 rad18 strain growth inhibition, stronger effect = higher value
In short: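 Growth inhibition of the yeast strain was measured after compound exposure and expressed relative to vehicle-treated controls. The strain carries defined defects in DNA damage repair.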

[15] = NCI Yeast Anticancer Drug Screen. Data for the rad18 strain (AID 177); conditions: S. cerevisiae rad18 mutant growth inhibition, stronger effect = higher value
In short: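 Yeast carrying a defined DNA damage repair alteration were exposed to compounds. Growth inhibition was expressed relative to vehicle-treated controls.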

[16] = at 5.0 µM (retest, dose inferred, filed as 0.5)
[17] = at 50.0 µM (retest, dose inferred, filed as 5.0)

Measured: growth inhibition

O=C1C=C(N2CCN(c3ccccn3)CC2)C(=O)c2c(O)ccc(O)c21
inactive: [1]; at 1.2 µM 3% | [1]; at 3.7 µM 8% | [1]; at 11.0 µM 19% | [1]; at 33.0 µM 33% | [1]; at 100.0 µM 45% | [2]; at 1.2 µM 10% | [2]; at 3.7 µM 13% | [2]; at 11.0 µM 15% | [2]; at 33.0 µM 21% | [2]; at 100.0 µM 26% | [3]; at 1.2 µM -4% | [3]; at 3.7 µM -3% | [3]; at 11.0 µM 4% | [3]; at 33.0 µM 17% | [3]; at 100.0 µM 26% | [4]; at 1.2 µM 5% | [4]; at 3.7 µM 8% | [4]; at 11.0 µM 14% | [4]; at 33.0 µM 20% | [4]; at 100.0 µM 47% | [5]; at 1.2 µM -3% | [5]; at 3.7 µM -8% | [5]; [16] 28% | [5]; at 11.0 µM 0% | [5]; at 33.0 µM 37% | [5]; at 100.0 µM 55% | [6]; at 1.2 µM 7% | [6]; at 3.7 µM 8% | [6]; [16] -17% | [6]; at 11.0 µM 10% | [6]; at 33.0 µM 19% | [6]; at 50.0 µM 65.2% | [6]; at 100.0 µM 27% | [7]; at 1.2 µM 9% | [7]; at 3.7 µM 14% | [7]; at 11.0 µM 29% | [7]; at 33.0 µM 69% | [8]; [16] 8% | [9]; at 1.2 µM 11% | [9]; at 3.7 µM 7% | [9]; at 11.0 µM 13% | [9]; at 33.0 µM 21% | [9]; at 100.0 µM 21% | [10]; [16] -6% | [10]; [17] 15% | [10]; at 50.0 µM 25.9% | [11]; at 1.2 µM 4% | [11]; at 3.7 µM 3% | [11]; [16] 5% | [11]; at 11.0 µM 10% | [11]; at 33.0 µM 23% | [11]; at 100.0 µM 34% | [12]; at 1.2 µM 4% | [12]; at 3.7 µM 9% | [12]; at 11.0 µM 15% | [12]; at 33.0 µM 32% | [12]; at 100.0 µM 52% | [13]; at 1.2 µM 8% | [13]; at 3.7 µM 11% | [13]; at 11.0 µM 22% | [13]; at 33.0 µM 63% | [14]; [16] 10% | [15]; at 1.2 µM 1% | [15]; at 3.7 µM 4% | [15]; at 11.0 µM 17% | [15]; at 33.0 µM 46% | [15]; at 100.0 µM 68%
active: [5]; [17] 94% | [5]; at 50.0 µM 84.5% | [6]; [17] 84% | [7]; at 100.0 µM 87% | [8]; [17] 91% | [8]; at 50.0 µM 82.7% | [11]; [17] 71% | [11]; at 50.0 µM 88.8% | [13]; at 100.0 µM 82% | [14]; [17] 94% | [14]; at 50.0 µM 72.5%

COc1cc([C@@H]2c3cc4c(cc3[C@@H](Nc3ccc(NC(=O)c5cc([N+](=O)[O-])cn5C)cc3)[C@H]3COC(=O)[C@H]23)OCO4)cc(OC)c1O
67.5% (inactive) and 74.8% (active): [6]; at 50.0 µM
inactive: [1]; at 1.2 µM 25% | [2]; at 1.2 µM 9% | [2]; at 3.7 µM 20% | [2]; at 11.0 µM 26% | [2]; at 33.0 µM 32% | [2]; at 100.0 µM 36% | [3]; at 1.2 µM 4% | [3]; at 3.7 µM 10% | [3]; at 11.0 µM 27% | [3]; at 33.0 µM 14% | [3]; at 100.0 µM 22% | [4]; at 1.2 µM -3% | [4]; at 3.7 µM 5% | [4]; at 11.0 µM 14% | [4]; at 33.0 µM 35% | [4]; at 100.0 µM 41% | [5]; at 1.2 µM 11% | [6]; at 1.2 µM -16% | [6]; at 3.7 µM 6% | [6]; [16] 38% and 52% | [6]; at 11.0 µM 42% | [6]; at 33.0 µM 66% | [7]; at 1.2 µM 4% | [7]; at 3.7 µM 16% | [7]; at 11.0 µM 18% | [7]; at 33.0 µM 50% | [7]; at 100.0 µM 59% | [8]; [16] 16% and 54% | [8]; at 50.0 µM 47.5% and 67% | [9]; at 1.2 µM 19% | [9]; at 3.7 µM 23% | [9]; at 11.0 µM 44% | [9]; at 33.0 µM 58% | [10]; [16] 16% and 22% | [10]; at 50.0 µM 47% and 49.9% | [11]; at 1.2 µM -10% | [11]; at 3.7 µM 0% | [11]; [16] 19% and 42% | [11]; at 11.0 µM 14% | [11]; at 33.0 µM 36% | [11]; at 50.0 µM 26.8% and 51.2% | [11]; at 100.0 µM 43% | [12]; at 1.2 µM -28% | [12]; at 3.7 µM -12% | [12]; at 11.0 µM -8% | [12]; at 33.0 µM 6% | [12]; at 100.0 µM 17% | [13]; at 1.2 µM -6% | [13]; at 3.7 µM 6% | [13]; at 11.0 µM 30% | [13]; at 33.0 µM 44% | [13]; at 100.0 µM 49% | [15]; at 1.2 µM -9% | [15]; at 3.7 µM 3% | [15]; at 11.0 µM 27% | [15]; at 33.0 µM 43% | [15]; at 100.0 µM 53%
50% (inactive) and 84% (active): [10]; [17]
62% (inactive) and 95% (active): [14]; [17]
67.5% (inactive) and 75.9% (active): [5]; at 50.0 µM
active: [1]; at 3.7 µM 84% | [1]; at 11.0 µM 92% | [1]; at 33.0 µM 91% | [1]; at 100.0 µM 93% | [5]; at 3.7 µM 74% | [5]; [16] 92% and 96% | [5]; at 11.0 µM 88% | [5]; at 33.0 µM 92% | [5]; [17] 95% and 97% | [5]; at 100.0 µM 92% | [6]; [17] 79% and 96% | [6]; at 100.0 µM 74% | [9]; at 100.0 µM 77%
37% (inactive) and 80% (active): [14]; [16]
46% (inactive) and 90% (active): [11]; [17]
53% (inactive) and 93% (active): [8]; [17]
20.1% (inactive) and 74.3% (active): [14]; at 50.0 µM
